# Values without a mark were called inactive. Results filed as inconclusive are left out. Where a call stands in place of a potency, no number is given. Active and inactive are the calls of the source. Unless noted, calls follow the shape of the dose curve; as a rule, active = well fitted curve in the direction sought with a large enough effect; inconclusive = small, poorly fitted or top-dose-only effect, or another doubt; inactive = no such curve, though single readings can be large; an effect the other way counts as inactive or inconclusive.
# Assays:
# [1] = Confirmation and Secondary Assay for Modulators of Hemoglobin Beta Chain Splicing at IVS2 654 locus (AID 910); conditions: HeLa EGFP-654 splicing reporter, GFP fluorescence, 48 h; series mostly up to 46.1 µM;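 also: HeLa cells stably carrying EGFP split by mutant beta-globin IVS2-654 intron; per-well total GFP intensity by laser scanning cytometry after 2-day treatment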
# Summary of the method: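 Readout: per-well total peak green fluorescence (488 nm ex, 500–520 nm em) from objects 5–250 µm, reflecting correct splicing of an EGFP-654 reporter. Compounds were applied for 2 days at 37 °C to overnight-plated HeLa EGFP-654 cells; controls were DMSO and 500 nM IVS2-654 PNA.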
# [2] = Confirmation and Secondary Assay for Modulators of Hemoglobin Beta Chain Splicing at IVS2 705 locus (AID 930); conditions: HeLa EGFP-705 splicing reporter, GFP fluorescence, 48 h; series mostly up to 46.1 µM;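 also: HeLa cells stably expressing the EGFP-705 splicing reporter; GFP fluorescence per well restored by corrected splicing of the IVS2-705 intron in EGFP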
# Summary of the method: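 Stable HeLa line with EGFP disrupted by mutant beta-globin intron 2 (705). Overnight attachment, then 2 days of compound at 37C, 5% CO2. Signal: peak GFP intensity summed over objects 5-250 µm.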
# [3] = target: Muscarinic acetylcholine receptor M1 (Rattus norvegicus) (UniProt P08482); assay: qHTS Assay for Antagonists of Acetylcholine Muscarinic M1 Receptor: Kinetic Measurement of Intracellular Calcium Response (AID 943); conditions: M1-expressing cells, kinetic intracellular calcium fluorescence; series mostly up to 35.3 µM;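 also: Fluo-4 calcium signal as peak divided by basal fluorescence over 4 min; nearly all actives have a fitted effect of over 75% in size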
# Sequence of Muscarinic acetylcholine receptor M1 (Rattus norvegicus) (P08482 whole entry, looked up): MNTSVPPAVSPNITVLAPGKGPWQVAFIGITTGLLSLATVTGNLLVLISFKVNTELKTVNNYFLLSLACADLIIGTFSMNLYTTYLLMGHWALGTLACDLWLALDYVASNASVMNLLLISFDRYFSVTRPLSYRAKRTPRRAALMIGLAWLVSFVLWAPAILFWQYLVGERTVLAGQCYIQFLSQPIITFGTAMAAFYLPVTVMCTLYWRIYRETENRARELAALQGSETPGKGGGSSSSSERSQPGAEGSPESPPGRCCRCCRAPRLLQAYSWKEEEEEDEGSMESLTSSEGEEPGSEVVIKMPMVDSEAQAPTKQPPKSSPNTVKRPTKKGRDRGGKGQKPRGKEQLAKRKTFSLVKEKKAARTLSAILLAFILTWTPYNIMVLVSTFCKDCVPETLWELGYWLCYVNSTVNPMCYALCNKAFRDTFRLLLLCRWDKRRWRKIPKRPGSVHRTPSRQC
# Summary of the method: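 Intracellular calcium flux, recorded with Fluo-4 in a kinetic plate reader, served as signal; the response to carbachol at EC80 (100 nM final) was taken as maximal over minimal fluorescence after a 10 min compound pre-incubation in rat M1-CHO cells.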
# [4] = target: Muscarinic acetylcholine receptor M1 (Rattus norvegicus) (UniProt P08482); assay: qHTS Assay for Antagonists of Acetylcholine Muscarinic M1 Receptor: Measurement of IP-One Response (AID 944); conditions: CHO-M1 cells, IP-One HTRF, antagonist mode; series mostly up to 46.1 µM; also: nearly all actives have a fitted effect of over 75% in size; also: potency is read from the fitted curve at half-maximal effect
# Summary of the method: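 Steps: plate transfected CHO-M1 cells overnight; add test compound, 10 min; add carbachol (200 nM, EC80) in stimulation buffer with LiCl; incubate 30 min; add labelled IP1 tracer and anti-IP1 antibody in lysis buffer; read HTRF after 10 min.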
# [5] = target: Pyruvate kinase (Leishmania mexicana) (UniProt Q27686); assay: qHTS Validation Assay for Inhibitors of Leishmania Mexicana Pyruvate Kinase (AID 945); conditions: purified L. mexicana pyruvate kinase, enzyme activity, E451W mutant enzyme; series mostly up to 57.5 µM
# Sequence of Pyruvate kinase (Leishmania mexicana) (Q27686 2-499 E452W): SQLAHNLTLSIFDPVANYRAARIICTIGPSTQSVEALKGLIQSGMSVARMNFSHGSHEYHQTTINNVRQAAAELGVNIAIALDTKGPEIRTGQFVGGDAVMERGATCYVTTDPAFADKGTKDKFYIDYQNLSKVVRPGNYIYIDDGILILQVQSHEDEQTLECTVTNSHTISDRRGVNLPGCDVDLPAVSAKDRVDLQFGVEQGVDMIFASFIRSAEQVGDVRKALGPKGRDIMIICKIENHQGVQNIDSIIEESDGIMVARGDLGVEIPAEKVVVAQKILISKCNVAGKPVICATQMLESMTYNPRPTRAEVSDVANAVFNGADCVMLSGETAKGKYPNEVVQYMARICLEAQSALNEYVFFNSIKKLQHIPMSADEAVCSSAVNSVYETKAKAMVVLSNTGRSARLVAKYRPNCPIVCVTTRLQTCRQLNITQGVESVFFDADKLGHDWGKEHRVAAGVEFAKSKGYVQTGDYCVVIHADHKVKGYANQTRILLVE
# Summary of the method: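 Mutant LmPYK (E451W), 0.2 nM, plus 0.5 mM PEP and 0.1 mM ADP in 50 mM imidazole pH 7.2 containing 0.01% Tween 20 and 0.05% BSA. Incubated 1 h at room temperature; luminescence via PKLight, normalized to DMSO.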
# [6] = Cell Viability - LYMP2-001 (AID 921); conditions: LYMP2-001 lymphoblastoid cell viability; series mostly up to 92.2 µM;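 also: cells exposed to compound for 24 h at 37 °C; nearly all actives have a fitted effect of over 70% in size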; also: potency is read from the fitted curve at half-maximal effect
# Summary of the method: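 A lymphoblastoid cell line of human origin was treated with library compounds across a concentration series for 24 hours, and viable cell number was estimated from ATP-driven luciferase light output. Hill modeling gave AC50.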
# [7] = MultiTox-Fluor Cytotoxicity Assay - LYMP1-001 - Dead Cells (AID 946); conditions: LYMP1-001 lymphoblastoid cells, dead-cell protease fluorescence; series mostly up to 92.2 µM;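 also: cells exposed to compound for 16 h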; also: potency is read from the fitted curve at half-maximal effect
# Summary of the method: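 AC50 from Hill fit of concentration-response; data normalized to DMSO (basal) and 15 uM tetraoctylammonium bromide (100%). LYMP1-001 lymphoblastoid cells, 2500/well, 16 hr compound at 37 C; dead-cell protease fluorescence, Ex/Em 485/520.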
# [8] = qHTS Assay for Identification of Small Molecule Antagonists for Thrombopoietin (TPO) Signaling Pathway (AID 918); conditions: TPO-dependent cell signaling reporter, antagonist mode; also: potency is read from the fitted curve at half-maximal effect; nearly all actives have a fitted effect of over 60% in size
# Summary of the method: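 First, Ba/F3 reporter cells expressing human TPO receptor were held overnight without IL-3. Next, compound and 26 pM TPO were added. After 24 hrs incubation at 37 C, luciferase luminescence under the Glycoprotein IIb promoter was recorded.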
# [9] = MultiTox-Fluor Cytotoxicity Assay - LYMP1-001 - Live Cells (AID 947); conditions: LYMP1-001 lymphoblastoid cells, live-cell protease fluorescence viability; series mostly up to 92.2 µM
# [10] = qHTS Assay for Identification of Small Molecule Agonists for Hypoxia Response Element Signaling Pathway (AID 914; active = well fitted activation curve with a large enough effect in the signal ratio, with a control signal flat, not every such curve was filed as active; the % refers to the signal ratio); conditions: ME-180 (cervical carcinoma) HRE-bla reporter, beta-lactamase ratio, CoCl2, 17 h; active compounds read high
# Summary of the method: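 Reporter activity (beta-lactamase, CCF4 460nm/530nm ratio) in HRE-bla ME-180 cells is recorded after 17 h compound exposure with EC50 CoCl2 at 37 degrees Celsius. AC50 values come from titration data.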
compound,measurement,setting,value
COc1ccccc1N1CCNCC1,outcome,[1],inactive
same,outcome,[2],inactive
same,Potency,[3],inactive
same,Potency,[4],inactive
same,outcome,[5],inactive
Cc1ccc(-c2nc3ccc(C)cn3c2CC(=O)N(C)C)cc1,outcome,[1],inactive
same,outcome,[2],inactive
Cc1cccc(C)c1NC1=NCCCS1,outcome,[1],inactive
same,outcome,[2],inactive
same,outcome,[5],inactive
CC(=O)Nc1cc([As](=O)(O)O)ccc1O,outcome,[1],inactive
same,outcome,[2],inactive
CC[N+]1(C)CCCC(OC(=O)C(O)(c2ccccc2)c2ccccc2)C1 (stereo not drawn),outcome,[1],inactive
same,outcome,[2],inactive
CC(C)CC(N(C)C)C1(c2ccc(Cl)cc2)CCC1 (stereo not drawn),outcome,[1],inactive
same,outcome,[2],inactive
Oc1cccc2cccnc12,outcome,[1],inactive
same,Potency,[6],6.31 µM (active)
same,outcome,[2],inactive
same,Potency,[7],39.8 µM (active)
NN=C(N)N,outcome,[1],inactive
same,outcome,[2],inactive
same,Potency,[3],inactive
same,Potency,[4],inactive
same,outcome,[5],inactive
O=c1[nH]c2ccccc2n1C1CCN(CCCC(c2ccc(F)cc2)c2ccc(F)cc2)CC1,outcome,[1],inactive
same,Potency,[8],10 µM (active)
same,outcome,[2],inactive
same,outcome,[5],inactive
CC(CCc1ccccc1)NC(C)C(O)c1ccc(O)cc1 (stereo not drawn),outcome,[1],inactive
same,outcome,[2],inactive
Cc1ncc(CNC(=O)N(CCCl)N=O)c(N)n1,outcome,[1],inactive
same,outcome,[2],inactive
same,Potency,[4],inactive
same,outcome,[5],inactive
COc1ccc(Cc2nccc3cc(OC)c(OC)cc23)cc1OC,outcome,[1],inactive
same,Potency,[8],12.6 µM (active)
same,outcome,[2],inactive
Clc1ccc(COC(Cn2ccnc2)c2ccc(Cl)cc2Cl)cc1 (stereo not drawn),outcome,[1],inactive
same,outcome,[2],inactive
CC(C)=CC1C(C(=O)OCc2cccc(Oc3ccccc3)c2)C1(C)C (stereo not drawn),outcome,[1],inactive
same,outcome,[2],inactive
O=[N+]([O-])c1cc([As](=O)(O)O)ccc1O,outcome,[1],inactive
same,outcome,[2],inactive
CC(C)=CCOc1c2occc2cc2ccc(=O)oc12,outcome,[1],inactive
same,outcome,[2],inactive
O=c1[nH]c2ccccc2n1CCCN1CCC(n2c(=O)[nH]c3cc(Cl)ccc32)CC1,outcome,[1],inactive
same,outcome,[2],inactive
same,Potency,[4],14.1 µM (active)
same,outcome,[5],inactive
COc1ccc(C(CN(C)C)C2(O)CCCCC2)cc1 (stereo not drawn),outcome,[1],inactive
same,outcome,[2],inactive
CC(C)(C)NCC(O)c1cc(Cl)c(N)c(Cl)c1 (stereo not drawn),outcome,[1],inactive
same,outcome,[2],inactive
CCC1(C2=NCCN2)Cc2ccccc2O1 (stereo not drawn),outcome,[1],inactive
same,outcome,[2],inactive
NCC(O)c1ccc(O)cc1 (stereo not drawn),outcome,[1],inactive
same,Potency,[6],inactive
same,outcome,[2],inactive
same,Potency,[7],inactive
same,outcome,[9],inactive
CCC(COC(=O)c1cc(OC)c(OC)c(OC)c1)(c1ccccc1)N(C)C (stereo not drawn),outcome,[1],inactive
same,outcome,[2],inactive
CCCC(C)(COC(N)=O)COC(=O)NC(C)C (stereo not drawn),outcome,[1],inactive
same,activation,[10],-37.8%
same,Potency,[6],inactive
same,outcome,[2],inactive
same,Potency,[4],inactive
same,outcome,[5],inactive
same,Potency,[7],inactive
NCCc1cc(O)c(O)cc1O,outcome,[1],inactive
same,outcome,[2],inactive
Nc1ccncc1,outcome,[1],inactive
same,outcome,[2],inactive
same,Potency,[3],inactive
same,Potency,[4],inactive
same,outcome,[5],inactive
NCC(CC(=O)O)c1ccc(Cl)cc1 (stereo not drawn),outcome,[1],inactive
same,outcome,[2],inactive
c1ccc(C2CC2)c(OCC2=NCCN2)c1,activation,[10],8.99%
O=P1(NCCCl)OCCCN1CCCl (stereo not drawn),activation,[10],-2.35%
CN1C[C@H](CNC(=O)OCc2ccccc2)C[C@@H]2c3cccc4c3c(cn4C)C[C@H]21,Potency,[8],10 µM (active)
Fc1ccc(C(OCCN2CCN(CCCc3ccccc3)CC2)c2ccc(F)cc2)cc1,Potency,[8],10 µM (active)

# Source: PubChem BioAssay (NCATS)
